# Compounds with a hit are over-represented: about 19% of the library has one in this group of screens.
# DT40 TDP1 no CPT: qHTS for Inhibitors of human tyrosyl-DNA phosphodiesterase 1 (TDP1): qHTS in cells in absence of CPT; Potency, µM (top dose mostly 46.2 µM), without a hit: top-dose activity change, negative = growth inhibition, actives largely listed as inhibitors; DT40 Tdp1-/- hTDP1 cells, no CPT, ATP luminescence, 48 h; AID 686978, 2013; actives 15% (n = 420,000); further: potency means the concentration at half of the fitted maximal effect; nearly all actives have a fitted effect of over 55% in size
#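 Chicken DT40 Tdp1-/- cells stably complemented with human TDP1 were seeded at 400 cells/well with DMSO in place of 20 nM camptothecin. After compound pinning, cells grew at least 48 hr at 37 °C; viability read by CellTiter-Glo luminescence.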
# IL-1B inflam inh: blocks inflammasome-driven IL-1 beta release; actives 4.7% (n = 360,000); AID 743279; activity change, % at 57.5 µM; THP-1 LPS/ATP IL-1B secretion, AlphaLISA, 16 h; stronger effect = lower value; in the data active means activity change below about -50%; inconclusive means mostly about -30% to -49%
#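 THP-1 cells pretreated 1 hr with compounds (up to 57.5 uM final), then stimulated with LPS (250 ng/mL final) plus ATP (1.25 mM final); secreted IL-1B measured by AlphaLISA after 16 hr, decreased signal indicating inhibition.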
# HT1080 IDH1KD tx: toxicity to HT-1080 IDH1 knockdown cells (counter line). Potency, µM (highest dose often 46.1 µM), without a hit: top-dose activity, negative = toxicity, usual class: cytotoxic. HT-1080 IDH1 knockdown viability, ATP luminescence, 48 h. actives 2% (n = 360,000);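 further: potency means the concentration at half of the fitted maximal effect; 0% = DMSO wells and -100% = cell-free medium wells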
#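 Using the IDH1-knockdown HT-1080 line run in the same batch and compound series as the NT line, viability after 48 h at 37 °C was determined by CellTiter-Glo luminescence and expressed as % activity.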
# TDP1 cell CPT: DT40-hTDP1 cell growth loss with CPT; chicken DT40 Tdp1-/-;hTDP1 cells + 20 nM CPT, ATP luminescence, 48 h; Potency, µM (top dose mostly 46.2 µM), without a hit: at the top dose activity change, negative = growth inhibition, actives largely listed as inhibitors; actives 12% (n = 420,000); further: potency means the concentration at half of the fitted maximal effect; nearly all actives have a fitted effect of over 55% in size
#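 Chicken DT40 Tdp1-/- cells complemented with human TDP1, 400 cells/well, exposed to compounds plus 20 nM camptothecin for at least 48 h at 37 C; viability read as ATP content by CellTiter-Glo luminescence.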
# HT1080-NT tox: kills 2HG-producing HT-1080-NT fibrosarcoma cells; HT-1080-NT fibrosarcoma viability, CellTiter-Glo ATP luminescence, 48 h; Potency, µM (highest dose often 46.1 µM), inactives show at the highest dose activity, negative = less viability, most hits filed as cytotoxic; actives 1.6% (n = 360,000);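 further: NT is the 2HG producing partner of a matched IDH1 knockdown line; potency means the concentration at half of the fitted maximal effect; 0% = DMSO-treated cells and -100% = media-only wells without cells; nearly all actives have a fitted effect of over 55% in size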
#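 Fibrosarcoma NT cells, 750 per well in 5% FBS RPMI, were exposed to compound for 48 hours. Viability: CellTiter-Glo luminescence.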
# An asterisk follows results filed as active; i = inactive; ? = inconclusive; / = not tested or not shown; [ ] = another dose, or the depositor's remark. Unless noted, the call rests on the fitted dose curve; in most records, active means well fitted curve in the direction sought with a large enough effect; inconclusive means small, poorly fitted or top-dose-only effect, or another doubt; inactive means no such curve, though single readings can be large; an effect the other way counts as inactive or inconclusive. Unless noted, on the % scale 0 is the no-effect control and ±100 the full control effect.
SMILES,DT40 TDP1 no CPT,IL-1B inflam inh,HT1080 IDH1KD tx,TDP1 cell CPT,HT1080-NT tox
O=C(Cn1nnc(-c2ccncc2)n1)N(C1CCCCC1)C1CCCCC1,?,0,0%,-52%,2%
COc1cccc(-c2cc(C(=O)N3CCN(Cc4ccc5c(c4)OCO5)CC3)on2)c1,-11%,7,-3%,-18%,-15%
CC[C@]12c3[nH]c4cc(-c5ccco5)ccc4c3CCN1C(=O)[C@@H](CC(=O)NCCC1=CCCCC1)C[C@@H]2C(=O)N1CCN(C(=O)C2CC2)CC1,?,-50*,-19%,?,-19%
Cc1[nH]c2ccccc2c1C(=O)COC(=O)CCS(=O)(=O)c1ccccc1Cl,?,-9,7%,?,6%
CC(=O)Nc1ccc(/C=C(\C#N)C(=O)NC2CCCCC2C)cc1 (stereo unspecified),?,?,-12%,-1%,-4%
Cc1cccc(N(CC(=O)NC2CCCCC2)C(=O)CCC(=O)Nc2nccs2)c1,1%,0,1%,17%,1%
O=C(O)c1ccc(N/N=C/c2ccc(-c3ccc(Cl)cc3Cl)o2)cc1,?,4,?,16µM*,?
CCOC(=O)C(Oc1ccc2c(-c3ccc(OC)cc3)cc(=O)oc2c1C)c1ccccc1 (stereo unspecified),?,8,-6%,16µM*,-15%
Clc1ccc(-n2ncc3c(NCc4ccco4)ncnc32)cc1,15µM*,0,?,?,-14%
Cc1cccc2nc(CNC(=O)CN3Cc4ccccc4OC(c4ccccc4F)C3)cn12 (stereo unspecified),-26%,/,/,7%[9.04 µM],/
COC(=O)c1ccc([C@H]2Nc3ccc(S(=O)(=O)Nc4ccc(C)cc4)cc3[C@H]3C=CC[C@H]32)cc1,15µM*,/,/,13µM*,/
CCCCn1c(CN2CCN(c3cccc(Cl)c3)CC2)nc2c1c(=O)n(C)c(=O)n2C,6.5µM*,-8,2%,7.3µM*,2%
Cc1cc(=O)oc2c(C)c(OCC(=O)N3CCN(c4cccc(Cl)c4)CC3)ccc12,23µM*,-23,2%,21µM*,-17%
Nc1ccc(S(=O)(=O)NC2=NCCCCC2)cc1,-11%,-5,27%,-21%,22%
COc1cc(OC)cc(C2=Cc3ccccc3C(CC(C)=O)N2c2ccc(C#CC3(N)CCCCC3)cc2)c1 (stereo unspecified),?,-19,13µM*,?,15µM*
CCOC(=O)C1=CC[C@@H](c2ccc(OC)cc2)N(S(=O)(=O)c2ccc(C)cc2)[C@H]1CC,18µM*,-7,?,15µM*,-5%
COc1cccc(/C=N/NC(=O)CNC(=O)CCc2ccccc2)c1O,?,232,21µM*,?,?
NC(=O)c1ccc(NC(=O)COc2cccc3c2CCNC3=O)cc1,-21%,2,1%,-1%,-1%
COc1cccc(Nc2nc(-c3sc(NC(=O)c4ccco4)nc3C)cs2)c1,23µM*,-18,-11%,?,-15%
CC(=O)c1ccc(OC2(C)CCN(Cc3ccc4c(c3)OCCO4)C2)cc1 (stereo unspecified),-26%,19,4%,-20%,11%
Cc1ccccc1N1C(=O)CC(c2c[nH]c3ccccc23)C1=O (stereo unspecified),-14%,0,-11%,-7%,-7%
CCOC(=O)C1CCN(C(=O)C2CCN(S(=O)(=O)c3ccc4c(c3)CC(C)N4C(C)=O)CC2)CC1 (stereo unspecified),-26%,17,-1%,?,-1%
Cn1c(NC(=O)C[n+]2cc(-c3ccccc3)n3c2CCC3)cc(=O)n(C)c1=O,-9%,31,10%,-11%,12%
CCOC(=O)/C(=N\Nc1cc(C(F)(F)F)ccc1Cl)N(CC)CC,-12%,47,3%,0%,1%
CCN1C(=O)[C@H]2[C@@H](c3ccc(OC)cc3)N[C@]3(CCCN(Cc4ccc(C(F)(F)F)cc4)C3=O)[C@H]2C1=O,18µM*,1,-1%,?,0%
SMILES,DT40 TDP1 no CPT,IL-1B inflam inh,HT1080 IDH1KD tx,TDP1 cell CPT,HT1080-NT tox
CCOC(=O)c1c(C)oc2c1c(C(c1ccccc1)N1CCOCC1)c(O)c1ccccc12 (stereo unspecified),18µM*,-71*,0%,?,0%
COc1ccc(C2CC(c3ccccc3)=NN2C(=O)CSc2ncn[nH]2)cc1 (stereo unspecified),-15%,-71*,-10%,?,1%
Cc1c(Cl)cccc1N=C(N)N=C(N)N,23µM*,-5,13%,?,3%
NC(=O)NC(=O)COC(=O)c1ccc(OC(F)(F)F)cc1,3%,0,0%,-4%,4%
CCOc1ccccc1CNC(=O)CCCN1C(=O)CCn2nc(-c3cccn3C)cc21,?,/,/,18µM*,/
O=C(NCCN1CCCC1)c1ccc2c(c1)N(Cc1ccccc1)C(=O)c1ccccc1S2(=O)=O,3%,?,-1%,-19%,-26%
CC1=C(C(=O)N(C(C)C)C(C)C)CC(CC(=O)NC(c2ccccc2)c2ccccc2)C(=O)N1Cc1ccc(C(C)(C)C)cc1 (stereo unspecified),?,-59*,?,?,?
Cc1ccc(-n2ncc(C(=O)O)c2C2CCN(C(=O)OC(C)(C)C)CC2)cc1,-29%,15,10%,-9%,20%
CCOC(=O)CNC(c1ccccc1)c1cc(Br)ccc1NC(=O)OCC (stereo unspecified),?,-5,1%,?,4%
O=c1cc(NCCCO)c2ccccc2o1,6%,5,6%,1%,5%
COc1ccc(NC(=O)C(c2ccnc3ccccc23)n2c(=O)c(-c3ccco3)nc3ccccc32)cc1 (stereo unspecified),?,-4,-1%,?,-2%
COc1ccc(CC(=O)N2CCCC2)c(OC)c1,-7%,10,-3%,1%,-9%
O=S(=O)(NCCc1csc2nc(-c3ccc(F)cc3)nn12)c1ccc2c(c1)OCCO2,23µM*,/,/,16µM*,/
CCn1c(SCC(=O)Nc2nnc(C)s2)nc2c(c1=O)SC(C)C2 (stereo unspecified),?,24,0%,-28%,3%
COc1c(C)cc(C(O)c2ncc(-c3cccc4ccccc34)[nH]2)cc1C (stereo unspecified),18µM*,59,?,21µM*,?
C=C(C)[C@@H]1C2=CC(C(=O)OC)=C(C[C@@H](C(=C)C)[C@H]3O[C@H]3C3=C[C@H]1OC3=O)O2,1.1µM*,/,3.5µM*,1.1µM*,4µM*
O=C(NCC1CC1)Nc1ccc(Cl)cc1,?,-5,4%,-15%,-8%
CCOc1ccc(NC(=O)CN(C)C(=O)c2cc(C)nc3ccccc23)cc1OCC,?,17,0%,-20%,-2%
O=C(NC(c1ccc(Cl)cc1)c1cnccn1)C1CCN(CCCc2ccccc2)CC1 (stereo unspecified),?,?,?,23µM*,?
O=C(CC(=O)N1CCOCC1)N1CCOCC1,-8%,13,8%,-3%,17%

# Bioassay records as filed in PubChem BioAssay.
